# This is a sample that favours compounds with a hit; in the whole collection about 8% have one here.
# HCMV antiviral = qHTS Assay for inhibitors of the human cytomegalovirus (HCMV); HFF cells, HCMV-luciferase reporter, 72 h; hits give low values; activity change, negative = inhibition, % at 57.5 µM; 410,000 tested, 4.5% active; in the data active means activity change below about -60%; inconclusive means no clear call, values can overlap the other calls; inactive means above about -39%; further: on the % scale 0 is the no-effect control and ±100 the full control effect
#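 After 16 h attachment at 37C, HFF cells received test compound and HCMV-luciferase (1 PFU/cell); reporter luminescence read 72 h later, data normalized against buffer-only and known inhibitor Salinomycin.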
# SARS PLpro yeast = qHTS of Yeast-based Assay for SARS-CoV PLP | 330,000 tested, 0.19% active | S. cerevisiae expressing SARS-CoV PLpro, growth rescue | AID 485353, 2010 | Potency, µM (highest dose often 32.9 µM), for the others: at the top dose activity, positive = growth rescue, most hits filed as activators; calls by dose curve; further: potency means the concentration at half of the fitted maximal effect; 0% is about no effect; nearly all actives have a fitted effect of over 55% in size
# HCV inhibitor = qHTS Assay for Inhibitors of Hepatitis C Virus (HCV); Huh7.5.1 HCVcc-Cre infection, luciferase reporter, 44 h; 340,000 tested, 3.4% active; Potency, µM (highest dose often 41.8 µM), for inactives: at the top dose activity change, negative = inhibition, hits mostly inhibitors; active means well fitted inhibition curve with a large enough effect; inconclusive means small, poorly fitted or top-dose-only effect, or another doubt; inactive means no such curve, though single readings can be large or run the other way; further: potency means the concentration at half of the fitted maximal effect; on the % scale 0 is the no-effect control and ±100 the full control effect
#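 Seed cells (1,000/well) for 4 h; treat with compound and infect with HCVcc-Cre, moi about 0.5. Incubate 44 h, then detect luciferase activity.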
# Marburg entry inh = qHTS for inhibitors of binding or entry into cells for Marburg Virus; Marburg virus pseudotyped entry inhibition, cell reporter; Potency, µM (titrated, usually from 37.8 µM), without a hit: at the highest dose activity change, negative = inhibition, hits mostly inhibitors; 300,000 tested, 1.8% active; AID 540276, 2011; calls by dose curve; tested in HEK293 cells; further: potency means the concentration at half of the fitted maximal effect; on the % scale 0 is the no-effect control and ±100 the full control effect
# FMDV inh = High Throughput Screening for Foot and Mouth Disease Virus Antivirals | 410,000 tested, 1.2% active | Potency, µM (highest dose often 57.9 µM), without a hit: top-dose activity change, negative = inhibition, hits mostly inhibitors | FMDV antiviral cell-based qHTS | AID 1159524, 2015; calls by dose curve; tested in HEK293T cells; further: read-out not given here; potency means the concentration at half of the fitted maximal effect; on the % scale 0 is the no-effect control and ±100 the full control effect; nearly all actives have a fitted effect of over 45% in size
# LASV entry inh = qHTS for Inhibitors of binding or entry into cells for Lassa Virus; Lassa virus pseudotype entry inhibition, cell reporter; Potency, µM (top dose mostly 37.9 µM), without a hit: at the highest dose activity change, negative = inhibition, most hits filed as inhibitors; 300,000 tested, 1.2% active; AID 540256, 2011; calls by dose curve; tested in HEK293 cells; further: potency means the concentration at half of the fitted maximal effect; on the % scale 0 is the no-effect control and ±100 the full control effect; nearly all actives have a fitted effect of over 50% in size
# Active calls of the source: *; ? = inconclusive; · = not tested or not shown; [ ] = another dose, or the depositor's remark.
SMILES,HCMV antiviral,SARS PLpro yeast,HCV inhibitor,Marburg entry inh,FMDV inh,LASV entry inh
COc1ccc(CC(=O)O/N=C(\N)c2ccncc2)cc1OC,-23,·,·,·,-6%,·
Cc1ccc(Cl)cc1NC(=O)C1CCCN(S(=O)(=O)c2c(C)noc2C)C1 (stereo unspecified),10,3%,4%,-16%,?,-3%
Nc1cc(S(=O)(=O)Nc2ccccc2Cl)ccc1N1CCCCC1,?,-19%,6.3µM*,·,23%,·
COc1ccc([C@H]2C=C3CN(C(=O)OC(C)(C)C)S(=O)(=O)[C@H]3C[C@H]2OC(=O)c2cccs2)cc1,12,-2%,-30%,·,-20%,·
O=c1oc2ccccc2cc1-c1csc(NN=C2CCCC2)n1,-4,3%,-6%,?,-18%,?
COc1ccc(OC)c(-c2csc(NC(=O)COC(=O)C3CCC3)n2)c1,-16,0%,?,·,-10%,·
Cn1c(-c2cccc(Br)c2)n[nH]c1=O,-72*,2%,-1%,-16%[46.1 µM],-7%,-5%
Cc1sc(NC(=O)c2cccc(N3C(=O)CCC3=O)c2)nc1-c1ccccc1,-5,13%,?,4%,1%,-12%
Cc1noc(C)c1CSCC(=O)Nc1nc(-c2ccc(F)c(F)c2)cs1,-39,7%,13µM*,?,18µM*,?
O=C(c1ccc(C(F)(F)F)cc1)C1CCCN(C(=O)CCc2ccncc2)C1 (stereo unspecified),-21,-3%,11µM*,?,?,-30%[46.1 µM]
O=C(CSCC(=O)Nc1ccccc1)N/N=C/c1c(O)ccc2ccccc12,-104*,29%,10µM*,?,30%,26µM*
CCOC(=O)C1CSC(Cc2ccc(OCc3ccc([N+](=O)[O-])cc3)cc2)N1 (stereo unspecified),·,·,·,·,26%,·
CCN(CC)CCNc1cc(C)nc2c1C(=O)C(=O)C=C2N1CCCCC1,-98*,0%,?,·,?,·
CC1(C)Cc2c(sc3c2C(=O)N(c2ccccc2)C2=NCCN23)CS1,11,-3%,23%,14%,-23%,6%
O=C(CN1C(=O)c2ccccc2S1(=O)=O)c1ccc(OC(F)F)cc1,·,3%,7%,1.3µM*,?,0.89µM*
O=C1Nc2cc(C(=O)NCCCN3CCCC3)ccc2S/C1=C\c1ccccc1,?,-7%,11µM*,·,-24%,·
CNC(=S)N1N=C(c2ccc(OC)cc2)CC1c1ccc(N(C)C)cc1 (stereo unspecified),8,15%,11µM*,?,5%,?
CCCN(C1CCS(=O)(=O)C1)S(=O)(=O)c1cc(OC)ccc1OC (stereo unspecified),-22,-4%,4%,·,-4%,·
CC(C)Oc1ccc(C(=O)Nc2ccc3c(c2)CCCN3C(=O)c2cccs2)cc1,-89*,·,·,·,22µM*,?
Cc1cccc(N2CCN(C(=O)CCC(=O)N3CC(C)Oc4ccc(C)cc43)CC2C)c1 (stereo unspecified),-15,-9%,?,·,28µM*,·
CCOc1ccc(CN(C)C(=O)CNC(=O)C2CCCCC2)cc1,48,2%,-12%,3%[46.1 µM],-16%,-9%
CC1CCC2(CC1)NC(=O)N(NC(=O)c1cccs1)C2=O (stereo unspecified),-5,6%,15%,·,6%,·
Cc1ccc(O)c(Nc2c3ccccc3nc3ccccc23)c1,-36,-11%,10µM*,?,?,?
CNC(=O)C1CN(C(=O)c2nn(Cc3ccccc3)c(=O)c3ccccc23)c2ccccc2O1 (stereo unspecified),-4,·,·,·,-22%,·
CC(=O)c1sc(NC(=O)COc2ccccc2)nc1C,13,-6%,-13%,9%[46.1 µM],53%,-16%
SMILES,HCMV antiviral,SARS PLpro yeast,HCV inhibitor,Marburg entry inh,FMDV inh,LASV entry inh
COc1ccc2ccc(=O)oc2c1CC(=O)C(C)C,1,-6%,4.5µM*,·,-10%,·
Cc1ccc(/C=C/C(=O)Nc2ccc([N+](=O)[O-])cc2)o1,16,2%,-24%,18%,-2%,-8%
COc1ccc(C2NC(=O)NC(C)=C2C(=O)OC2CCCCC2)cc1OC (stereo unspecified),2,2%,-1%,0%[46.1 µM],-23%,?
Cc1nn(-c2ccccc2)c(C)c1C(=O)OC(C)C(=O)NC1CCCCC1C (stereo unspecified),?,-5%,11µM*,·,?,·
COc1cc(/C=C2\CCC(C3CCCC3)C2=O)cc(OC)c1OC (stereo unspecified),?,1%,-29%,?,15%,0%[46.1 µM]
COc1ccc(NS(=O)(=O)c2ccc(OC)c(N(C)S(=O)(=O)c3ccc(Cl)cc3)c2)cc1,-90*,-4%,?,?,·,?
N#Cc1c(-c2ccccc2)cc(-c2ccc(O)cc2)nc1N,-23,-4%,-5%,·,-29%,·
CCN(CC)CCNC(=O)Nc1ccc2c(c1)N(Cc1ccccc1)C(=O)c1ccccc1S2,-61*,·,·,?,-15%,?
COc1ccccc1OCC(=O)Nc1nc(-c2ccc(S(=O)(=O)N3CCOCC3)cc2)cs1,-27,·,16µM*,?,?,?
Cc1ccc(-n2c(N)c(C(=O)N3CCOCC3)sc2=S)cc1,-4,3%,?,4%,3%,13%
CCOC(=O)c1c(CSc2nc(C)cc(C)c2C#N)n(C)c2cc(Br)c(OC(C)=O)cc12,-94*,-21%,?,-3%,?,?
O=C(C1CCN(S(=O)(=O)c2ccc(F)cc2)CC1)N1CC=C(c2ccccc2)CC1,-101*,-2%,?,-15%,-22%,?
CC1CCN(CCCCOc2ccc(C(=O)c3ccccc3)cc2)CC1,8,-8%,?,?,-16%,16µM*
Cc1cc(C)c(NC(=O)Cn2c(=O)n(CCC(=O)NCc3ccccc3Cl)c(=O)c3sccc32)c(C)c1,-8,·,·,-28%[46.1 µM],4%,26%[46.1 µM]
COc1ccc(/C=N/NC(=O)c2nc(-c3ccccc3)cc(-c3ccccc3)n2)cc1O,27,5%,?,18µM*,-10%,?
O=C(/C=C/Nc1ccc(Br)cc1F)c1ccco1,-37,-2%,-6%,1.4µM*,10µM*,2.2µM*
Clc1ccc(SCc2csc(N3CCOCC3)n2)cc1,-19,-3%,?,-17%,-11%,3%
CC(C)CON=C1C[C@@H](O)[C@@H](O)[C@@H]2[C@H]3C(=O)N(c4cccc(Oc5ccccc5)c4)C(=O)[C@@H]3CC[C@H]12,·,·,·,-1%[14.2 µM],·,·
CN1C(=O)COC2CCC(C(=O)C3=C(C(=O)O)CCCC3)CC21 (stereo unspecified),·,·,·,11%,·,·
COC(=O)c1c(C)nc2nonc2c1N,-32,1%,15%,·,0%,·
O=C(Nc1nnc(-c2ccco2)o1)c1ccc([N+](=O)[O-])s1,-38,-1%,8.9µM*,?,21%,?

# Screening data: PubChem BioAssay, National Center for Advancing Translational Sciences (NCATS)
